Data taken from PubChem BioAssay AID1224921 (Broad Institute, 2016).
Screen size: about 1,400 compounds; about 350 (25%) were called active. Roughly 2% stayed inconclusive and do not appear here. Not all results are given here. Results with a measured potency or affinity are listed apart. A number with no mark means an inactive call. The rule behind the calls is not given here.

Test: C. difficile growth inhibition, confirmation, 4-point retest (AID 1224921);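 note: plate controls were DMSO wells for no effect and levofloxacin 16 µg/mL wells for full effect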
Conditions: Clostridioides difficile clinical isolate growth, OD600, 24 h, stronger effect = lower value; at 30 µM unless noted

Going from `CO[C@H]1CN(C)C(=O)c2cc(NS(=O)(=O)c3cccc(F)c3)ccc2OC[C@H](C)N(Cc2cc(F)ccc2F)C[C@H]1C` to `CO[C@@H]1CN(C)C(=O)c2cc(NS(=O)(=O)c3cn(C)cn3)ccc2OC[C@@H](C)N(Cc2ccc(C(F)(F)F)cc2)C[C@H]1C`, the max activity rises from 7.97% to 43.6%.

Going from `CCC(=O)Nc1ccc2c(c1)C(=O)N(C)C[C@@H](OC)[C@@H](C)CN(C(=O)CN1CCOCC1)[C@H](C)CO2` to `CCCNC(=O)N(C)C[C@H]1Oc2ncc(C#CCc3ccccc3)cc2C(=O)N([C@@H](C)CO)C[C@@H]1C`, the max activity falls from 18.1% to 16.1%.

First: C[C@H](CO)N1C[C@H](C)[C@@H](CN(C)S(=O)(=O)CC(F)(F)F)OCc2ccccc2-c2c(n(C)c3ccccc23)C1=O
Second: C[C@@H]1CN([C@H](C)CO)C(=O)Cc2cc(NS(C)(=O)=O)ccc2O[C@@H]1CN(C)Cc1ccc(-c2ccccc2)cc1
The max activity of the first is lower: 24.2% for the first, 52.1% for the second.

Compared with `C[C@H](O)C#Cc1cnc2c(c1)C(=O)N([C@@H](C)CO)C[C@H](C)[C@H](CN(C)Cc1ccc(-c3ccccc3)cc1)O2`, `CC(=O)N(C)C[C@@H]1Oc2ncc(C#Cc3ccc(F)cc3)cc2C(=O)N([C@@H](C)CO)C[C@H]1C` is lower in max activity: 31.6% for the first, 24.8% for the second.

Compared with `C[C@@H]1CN([C@@H](C)CO)C(=O)c2cc(C#CC3CCCCC3)cnc2O[C@H]1CN(C)Cc1cccnc1`, `C[C@@H]1CN([C@@H](C)CO)C(=O)c2cc(C#CC3CCCCC3)cnc2O[C@@H]1CN(C)Cc1cccnc1` is higher in max activity: 21.1% for the first, 58.9% for the second.

First: Cc1ccccc1S(=O)(=O)N1[C@H](CO)[C@@H](c2ccc(C#CC3CC3)cc2)[C@@H]1C#N
Second: O=C(C[C@@H]1CC[C@@H](NC(=O)Nc2cc(F)ccc2F)[C@H](CO)O1)NCc1ccc2c(c1)OCO2
The max activity of the first is higher: 34.7% for the first, 8.77% for the second.

Compared with `C[C@@H]1CN([C@H](C)CO)S(=O)(=O)c2ccc(C3=CCCCC3)cc2O[C@@H]1CN(C)Cc1ccncc1`, `C[C@H](CO)N1C[C@H](C)[C@H](CN(C)Cc2cccnc2)Oc2cc(C3=CCCCC3)ccc2S1(=O)=O` is higher in max activity: 19.4% for the first, 37% for the second.

First: CCCN1C[C@H](C)[C@H](OC)CN(C)C(=O)c2cc(NC(=O)c3cccc(OC)c3)ccc2OC[C@@H]1C
Second: C[C@@H]1CCCCO[C@@H](CN(C)S(=O)(=O)c2cn(C)cn2)[C@H](C)CN([C@H](C)CO)C(=O)c2cc(NS(=O)(=O)c3ccccc3)ccc2O1
The max activity of the first is higher: -8.29% [at 0.5 µM] for the first, -10.5% [at 0.5 µM] for the second.

First: C[C@H](CO)N1C[C@H](C)[C@@H](CN(C)Cc2ccc3c(c2)OCO3)Oc2ccc(NC(=O)Nc3ccc4c(c3)OCO4)cc2C1=O
Second: C[C@H]1CN([C@@H](C)CO)C(=O)Cc2cc(NS(=O)(=O)c3cccs3)ccc2O[C@@H]1CN(C)Cc1ccc(Cl)c(Cl)c1
The max activity of the first is lower: -9.66% [at 8 µM] for the first, 33.5% [at 8 µM] for the second.

First: CC(C)CC#Cc1ccc2c(c1)O[C@@H](CN(C)Cc1ccncc1)[C@H](C)CN([C@H](C)CO)S2(=O)=O
Second: COc1ccc(C#Cc2cnc3c(c2)C(=O)N([C@@H](C)CO)C[C@H](C)[C@@H](CN(C)CC2CCOCC2)O3)cc1
The max activity of the first is higher: 18.2% [at 8 µM] for the first, 8.65% [at 8 µM] for the second.

First: O=C(C[C@H]1CC[C@H](NC(=O)CCN2CCCCC2)[C@H](CO)O1)Nc1nccs1
Second: O=C(C[C@H]1C[C@H]2c3cc(NC(=O)Nc4ccc(F)cc4)ccc3O[C@H]2[C@@H](CO)O1)NC1CCCC1
The max activity of the first is lower: -18.1% [at 8 µM] for the first, -13.7% [at 8 µM] for the second.

Compared with `CO[C@@H]1CN(C)C(=O)c2cc(NC(C)=O)ccc2OC[C@@H](C)N(C(=O)c2ccccn2)C[C@@H]1C`, `CO[C@@H]1CN(C)C(=O)c2ccc(NS(=O)(=O)c3cn(C)cn3)cc2OC[C@@H](C)N(Cc2ccc(C(F)(F)F)cc2)C[C@H]1C` is higher in max activity: -15.1% [at 8 µM] for the first, 35.5% [at 8 µM] for the second.

Going from `COc1ccccc1C#Cc1ccc([C@H]2[C@@H](C#N)N(C(=O)C3CC3)[C@H]2CO)cc1` to `CO[C@@H](CN(C)S(=O)(=O)c1ccc(C)cc1)[C@H](C)CN(C(=O)Nc1ccccc1F)[C@@H](C)CO`, the max activity falls from 22.1% [at 8 µM] to -7.73% [at 8 µM].

Compared with `C[C@@H]1CN([C@@H](C)CO)S(=O)(=O)c2ccc(C#CCC3CCCC3)cc2O[C@H]1CN(C)C(=O)CC1CC1`, `C[C@@H]1CN([C@H](C)CO)C(=O)c2ccccc2-c2ccccc2CO[C@@H]1CN(C)S(=O)(=O)c1ccsc1` is higher in max activity: -15.8% [at 1.95 µM] for the first, 12% [at 1.95 µM] for the second.

Going from `CCCN1C[C@@H](C)[C@@H](OC)CN(C)C(=O)c2cc(NC(=O)c3cccc(F)c3)ccc2OC[C@H]1C` to `CO[C@H]1CN(C)C(=O)c2cc(NC(=O)c3cccc(F)c3)ccc2OC[C@H](C)N(C(C)=O)C[C@@H]1C`, the max activity rises from -11.3% [at 1.95 µM] to -4.07% [at 1.95 µM].

Compared with `COc1ccc(S(=O)(=O)Nc2ccc3c(c2)OC[C@@H](C)N(C)C[C@@H](C)[C@H](OC)CN(C)C3=O)cc1`, `CCCC(=O)Nc1ccc2c(c1)OC[C@@H](C)N(CCc1ccccc1)C[C@H](C)[C@H](OC)CN(C)C2=O` is higher in max activity: -9.73% [at 1.95 µM] for the first, -4.85% [at 1.95 µM] for the second.

With `O=C(C[C@@H]1C[C@@H]2c3cc(NC(=O)Nc4ccc(C(F)(F)F)cc4)ccc3O[C@@H]2[C@H](CO)O1)NCc1ccccn1` the max activity was -9.23% [at 1.95 µM].

`COc1ccc(NC(=O)Nc2ccc3c(c2)[C@H]2C[C@H](CC(=O)N[C@@H](C)c4ccccc4)O[C@@H](CO)[C@H]2O3)cc1` showed a max activity of -8.28% [at 2.1 µM].

In the case of `C[C@@H]1CN([C@H](C)CO)C(=O)c2cc(NC(=O)Nc3cccc4ccccc34)ccc2O[C@@H](C)CCCCO[C@H]1CN(C)S(=O)(=O)c1cn(C)cn1`, the max activity was 30.5% [at 35 µM].
